Inconclusive results are not listed. Entries that show only a call come without a potency. Values without a mark were called inactive. The source made the active and inactive calls. Unless noted, calls follow the shape of the dose curve; as a rule, active = well fitted curve in the direction sought with a large enough effect in the repeat runs; inconclusive = weak or mixed curves; inactive = no such curve, though single readings can be large; an effect the other way counts as inactive or inconclusive.
Tests used:
[1] = qHTS assay to identify small molecule antagonists of the thyroid receptor (TR) signaling pathway - cell viability counter screen (AID 743064); also: nearly all actives have a fitted effect of over 50% in size
Outline: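 Fluorescence from CellTiter-Fluor, added after 23.5 h exposure at 37 °C, reported viability of GH3.TRE-Luc cells co-treated with compound and 1 nM T3. Measured in the same wells as the luciferase TR readout.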

[2] = qHTS assay to identify small molecule antagonists of the thyroid receptor (TR) signaling pathway (AID 743065); also: nearly all actives have a fitted effect of over 55% in size
Outline: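 GH3.TRE-Luc rat pituitary cells carrying two TR response elements driving luciferase were plated for 4 h, given compound plus 1 nM T3 (final), and incubated 23.5 h at 37 C. ONE-Glo luminescence measured reporter inhibition; CellTiter-Fluor fluorescence tracked cytotoxicity.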

[3] = system: thyroid hormone receptor (rat, GH3 cells); assay: qHTS assay to identify small molecule agonists of the thyroid receptor (TR) signaling pathway (AID 743066; calls by dose curve)
[4] = target: Estrogen receptor (Homo sapiens) (UniProt P03372); assay: qHTS assay to identify small molecule antagonists of the estrogen receptor alpha (ER-alpha) signaling pathway (AID 743069; active = well fitted curve in the direction sought with a large enough effect in the signal ratio in the repeat runs, not every such curve was filed as active; the % refers to the signal ratio)
Outline: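 HEK293 cells stably carrying an ER-alpha-UAS-bla beta-lactamase reporter were pre-cultured overnight in 2% charcoal-stripped FBS medium. Test compounds in DMSO were added together with 17beta-estradiol for 18 hr at 37C. Read-out was fluorescence after 2 hr with LiveBLAzer B/G FRET substrate at room temperature.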

[5] = qHTS assay to identify small molecule antagonists of the estrogen receptor alpha (ER-alpha) signaling pathway - cell viability counter screen (AID 743074; calls by dose curve; also: nearly all actives have a fitted effect of over 45% in size)
[6] = target: Estrogen receptor (Homo sapiens) (UniProt P03372); assay: qHTS assay to identify small molecule agonists of the estrogen receptor alpha (ER-alpha) signaling pathway (AID 743075; calls by dose curve)
[7] = target: Estrogen receptor (Homo sapiens) (UniProt P03372); assay: qHTS assay to identify small molecule agonists of the estrogen receptor alpha (ER-alpha) signaling pathway using the BG1 cell line (AID 743079); settings: BG1Luc4E2 cells, ERE-luciferase agonist, 22 h; activation: at 70.3 µM (top of the series); also: nearly all actives have a fitted effect of over 20% in size
[8] = qHTS assay to identify small molecule antagonists of the estrogen receptor alpha (ER-alpha) signaling pathway using the BG1 cell line (AID 743080; calls by dose curve;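 also: BG1 cells stimulated with 17beta-estradiol alongside compound; nearly all actives have a fitted effect of over 25% in size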)
Outline: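 Quantitative HTS on the Tox21 10K library: BG1 cells with endogenous ER-alpha and ERE-luciferase reporter, 17beta-estradiol stimulation, 21.5 h compound exposure, luminescence endpoint with parallel fluorescence cytotoxicity counter-read.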

[9] = qHTS assay to identify small molecule antagonists of the estrogen receptor alpha (ER-alpha) signaling pathway using the BG1 cell line - cell viability counter screen (AID 743081);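 also: compound given together with 17beta-estradiol as the ER stimulus; nearly all actives have a fitted effect of over 45% in size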
Aromatase (Homo sapiens) = Aromatase (Homo sapiens) (UniProt P11511); assay: qHTS assay to identify aromatase inhibitors (AID 743083); also: nearly all actives have a fitted effect of over 55% in size
[10] = qHTS assay to identify aromatase inhibitors - cell viability counter screen (AID 743084);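 also: cells stimulated with testosterone during compound exposure; nearly all actives have a fitted effect of over 55% in size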
[11] = target: Aryl hydrocarbon receptor (Homo sapiens) (UniProt P35869); assay: qHTS assay to identify small molecule that activate the aryl hydrocarbon receptor (AhR) signaling pathway (AID 743085);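 also: HG2L7.5c1 human HepG2 liver cells with stably integrated DRE-driven firefly reporter; nearly all actives have a fitted effect of over 15% in size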
Outline: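 Cell line HG2L7.5c1 (human hepatoma, 20× DRE-luc). Plated, 5 h 37C, compound/DMSO added, 24 h 37C. CellTiter-Fluor 30 min 37C → fluorescence; then ONE-Glo 30 min RT → luminescence.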

[12] = qHTS assay to identify small molecule that activate the aryl hydrocarbon receptor (AhR) signaling pathway - cell viability counter screen (AID 743086);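 also: HepG2 liver cells carrying the AhR DRE luciferase reporter; nearly all actives have a fitted effect of over 45% in size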
Outline: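 HepG2-AhR-luc (HG2L7.5c1) cells, 4000/well, were preincubated 5 h at 37C, exposed to compound in qHTS format for 24 hr at 37C, then given CellTiter-Fluor for 30 min; viability was read as fluorescence in the reporter wells.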

[13] = target: Peroxisome proliferator-activated receptor gamma (Homo sapiens) (UniProt P37231); assay: qHTS assay to identify small molecule agonists of the peroxisome proliferator-activated receptor gamma (PPARg) signaling pathway (AID 743094; active = well fitted activation curve with a large enough effect in the signal ratio in the repeat runs, not every such curve was filed as active; the % refers to the signal ratio)
Outline: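 Beta-lactamase FRET fluorescence was the read-out after a 1 h room-temperature substrate step, following 17 h compound treatment at 37C of HEK293H cells expressing a UAS-driven bla reporter responsive to PPARg.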

[14] = target: Peroxisome proliferator-activated receptor gamma (Homo sapiens) (UniProt P37231); assay: qHTS assay to identify small molecule antagonists of the peroxisome proliferator-activated receptor gamma (PPARg) signaling pathway (AID 743191; calls by dose curve; also: nearly all actives have a fitted effect of over 30% in size)
Outline: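 GeneBLAzer PPARg UAS-bla HEK293H cells carrying a UAS-driven beta-lactamase reporter were plated at 3000 cells/well, preincubated 5 h at 37C, then given compound for 17 h at 37C; LiveBLAzer B/G FRET substrate was read after 1 h at room temperature.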

[15] = qHTS assay to identify small molecule antagonists of the peroxisome proliferator-activated receptor gamma (PPARg) signaling pathway - cell viability counter screen (AID 743194); settings: Potency: co-treated with 50 nM rosiglitazone unless noted; also: nearly all actives have a fitted effect of over 55% in size
Outline: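 PPARg-UAS-bla HEK293H cells were plated, rested 5 h at 37 C, then treated with compounds plus rosiglitazone (50 nM final) for 17 h at 37 C; viability was then read by CellTiter-Glo luminescence after 30 min at room temperature.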

[16] = qHTS assay for small molecule agonists of the antioxidant response element (ARE) signaling pathway - cell viability counter screen (AID 743203; calls by dose curve; also: nearly all actives have a fitted effect of over 55% in size)
Outline: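 HepG2 cells carrying ARE-driven beta-lactamase; 2,000 cells/well; 5 hrs plating; compound pinned from DMSO; 16 hrs 37C/5% CO2; CellTiter-Glo added; 30 min RT; luminescence.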

[17] = qHTS assay for small molecule activators of the heat shock response signaling pathway - cell viability counter screen (AID 743209); also: nearly all actives have a fitted effect of over 50% in size
Outline: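 Luminescence from CellTiter-Glo, added after the beta-lactamase FRET read, gave the viability signal. Cells were HSE-bla HeLa treated with DMSO-dissolved compounds for 5 h at 37 C following overnight plating.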

[18] = qHTS assay for small molecule activators of the heat shock response signaling pathway (AID 743210; active = well fitted activation curve with a large enough effect in the signal ratio in the repeat runs, with a control signal flat, not every such curve was filed as active; the % refers to the signal ratio)
Outline: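 HSE-bla HeLa cells (beta-lactamase reporter under heat shock response elements) were exposed to compounds for 5 h at 37 C, then loaded with LiveBLAzer B/G FRET substrate for 2.5 h at room temperature before fluorescence reading.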

[19] = qHTS assay for small molecule agonists of the antioxidant response element (ARE) signaling pathway (AID 743202; active = well fitted activation curve with a large enough effect in the signal ratio in the repeat runs, not every such curve was filed as active; the % refers to the signal ratio; also: potency is read from the fitted curve at half-maximal effect)
Outline: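 Read-out: LiveBLAzer B/G FRET substrate fluorescence after 2 h at room temperature, following 16 h compound treatment at 37 C of HepG2 cells carrying an ARE-driven beta-lactamase reporter.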

Estrogen receptor (Homo sapiens), sequence (P03372 whole entry, looked up): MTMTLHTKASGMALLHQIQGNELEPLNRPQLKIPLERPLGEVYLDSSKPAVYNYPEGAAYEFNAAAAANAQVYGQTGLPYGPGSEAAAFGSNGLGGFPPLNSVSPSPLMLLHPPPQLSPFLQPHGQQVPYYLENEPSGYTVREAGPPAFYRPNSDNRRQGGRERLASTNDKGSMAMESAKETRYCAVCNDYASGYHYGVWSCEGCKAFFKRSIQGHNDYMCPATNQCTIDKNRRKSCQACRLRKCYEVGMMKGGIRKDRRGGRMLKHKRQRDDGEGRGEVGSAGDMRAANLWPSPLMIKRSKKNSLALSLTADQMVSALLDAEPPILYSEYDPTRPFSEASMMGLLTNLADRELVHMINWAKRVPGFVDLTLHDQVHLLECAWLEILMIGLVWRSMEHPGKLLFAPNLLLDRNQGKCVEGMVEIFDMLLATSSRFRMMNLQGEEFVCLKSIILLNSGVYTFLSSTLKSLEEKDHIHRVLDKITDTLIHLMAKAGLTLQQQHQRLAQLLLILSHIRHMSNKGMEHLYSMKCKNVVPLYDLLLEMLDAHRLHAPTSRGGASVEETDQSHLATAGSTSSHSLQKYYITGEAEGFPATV
Aromatase (Homo sapiens), sequence (P11511 whole entry, looked up): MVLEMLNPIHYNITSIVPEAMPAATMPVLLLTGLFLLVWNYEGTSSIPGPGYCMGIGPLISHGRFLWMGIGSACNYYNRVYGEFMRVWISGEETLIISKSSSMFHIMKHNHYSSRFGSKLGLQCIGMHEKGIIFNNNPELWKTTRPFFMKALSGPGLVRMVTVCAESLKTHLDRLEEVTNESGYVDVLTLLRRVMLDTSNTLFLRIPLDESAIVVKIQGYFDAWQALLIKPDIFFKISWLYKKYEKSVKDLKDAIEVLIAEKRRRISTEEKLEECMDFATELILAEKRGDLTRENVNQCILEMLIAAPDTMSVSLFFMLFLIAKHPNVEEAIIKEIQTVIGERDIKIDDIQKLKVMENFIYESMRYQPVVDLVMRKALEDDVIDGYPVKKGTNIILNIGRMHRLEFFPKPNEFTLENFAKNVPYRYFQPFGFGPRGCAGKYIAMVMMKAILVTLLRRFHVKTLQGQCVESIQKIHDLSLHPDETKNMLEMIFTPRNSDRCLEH
Peroxisome proliferator-activated receptor gamma (Homo sapiens), sequence (P37231 whole entry, looked up): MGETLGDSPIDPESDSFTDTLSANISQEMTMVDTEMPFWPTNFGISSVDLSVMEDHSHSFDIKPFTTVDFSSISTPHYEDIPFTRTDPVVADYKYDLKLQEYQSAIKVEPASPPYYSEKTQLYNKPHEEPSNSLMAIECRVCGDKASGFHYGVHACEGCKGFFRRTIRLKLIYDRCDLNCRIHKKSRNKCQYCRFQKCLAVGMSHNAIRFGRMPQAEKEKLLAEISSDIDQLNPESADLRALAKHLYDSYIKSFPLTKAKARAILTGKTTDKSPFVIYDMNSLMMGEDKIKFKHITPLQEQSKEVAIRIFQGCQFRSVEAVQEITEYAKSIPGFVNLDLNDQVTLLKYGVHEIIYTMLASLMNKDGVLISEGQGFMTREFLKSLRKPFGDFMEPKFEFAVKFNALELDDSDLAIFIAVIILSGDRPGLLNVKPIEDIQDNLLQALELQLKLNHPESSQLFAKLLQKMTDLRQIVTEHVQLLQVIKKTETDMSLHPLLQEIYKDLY
Aryl hydrocarbon receptor (Homo sapiens), sequence (P35869 whole entry, looked up): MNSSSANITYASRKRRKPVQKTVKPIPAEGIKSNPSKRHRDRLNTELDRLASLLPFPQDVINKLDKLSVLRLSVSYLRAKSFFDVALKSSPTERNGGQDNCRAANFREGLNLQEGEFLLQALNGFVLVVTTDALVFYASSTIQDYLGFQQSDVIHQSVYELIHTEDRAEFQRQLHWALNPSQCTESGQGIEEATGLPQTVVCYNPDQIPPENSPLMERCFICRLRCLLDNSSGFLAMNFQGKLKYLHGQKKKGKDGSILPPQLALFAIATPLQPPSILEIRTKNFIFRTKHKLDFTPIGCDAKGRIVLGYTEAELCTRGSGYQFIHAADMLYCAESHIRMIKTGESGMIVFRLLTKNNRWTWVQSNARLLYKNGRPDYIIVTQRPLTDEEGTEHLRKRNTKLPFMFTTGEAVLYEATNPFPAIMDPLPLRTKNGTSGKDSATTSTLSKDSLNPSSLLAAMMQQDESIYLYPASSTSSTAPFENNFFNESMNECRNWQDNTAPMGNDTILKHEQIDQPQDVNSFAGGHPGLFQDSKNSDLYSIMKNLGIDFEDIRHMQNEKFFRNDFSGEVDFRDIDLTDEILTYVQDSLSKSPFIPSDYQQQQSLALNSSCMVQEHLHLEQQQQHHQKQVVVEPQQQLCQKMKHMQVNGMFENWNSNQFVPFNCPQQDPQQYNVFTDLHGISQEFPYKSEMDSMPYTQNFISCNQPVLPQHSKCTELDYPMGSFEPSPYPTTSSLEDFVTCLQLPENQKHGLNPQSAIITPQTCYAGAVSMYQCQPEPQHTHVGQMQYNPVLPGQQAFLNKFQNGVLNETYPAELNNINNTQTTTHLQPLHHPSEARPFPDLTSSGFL

## CC(Cc1ccc2c(c1)OCO2)NO (stereo unspecified)
[1]
  Potency: inactive
[2]
  Potency: inactive
[3]
  Potency: inactive
[4]
  Potency: inactive
[5]
  Potency: inactive
[6]
  Potency: inactive
[7]
  Potency: inactive
[8]
  Potency: inactive
[9]
  Potency: inactive
Aromatase (Homo sapiens)
  Potency: inactive
[10]
  Potency: inactive
[11]
  Potency: inactive
[12]
  Potency: inactive
[13]
  Potency: inactive
[14]
  Potency: inactive
[15]
  Potency: inactive
[16]
  Potency: inactive
[17]
  Potency: inactive
[18]
  Potency: inactive

## CCCCc1ccccc1
[1]
  Potency: inactive
[2]
  Potency: inactive
[3]
  Potency: inactive
[4]
  Potency: inactive
[5]
  Potency: inactive
[6]
  Potency: inactive
[7]
  Potency: inactive
[8]
  Potency: inactive
[9]
  Potency: inactive
Aromatase (Homo sapiens)
  Potency: inactive
[10]
  Potency: inactive
[11]
  Potency: inactive
[12]
  Potency: inactive
[13]
  Potency: inactive
[16]
  Potency: inactive
[17]
  Potency: inactive

## CCCCC/C=C\C/C=C\C/C=C\C/C=C\CCCC(=O)NCC(=O)O
[1]
  activity change, negative = cytotoxic: 12.7% [at 8.44 µM]
[2]
  activity, negative = inhibition: 6.65% [at 8.44 µM]
[3]
  activation: 2.19% [at 8.08 µM]
[4]
  activity, negative = inhibition: -29.7% [at 6.71 µM]
[5]
  activity, negative = cytotoxicity: -15.9% [at 6.72 µM]
[6]
  activation: -3.03% [at 6.71 µM]
[7]
  activation: 2.37% [at 8.47 µM]
[8]
  activity change, negative = inhibition: 0.823% [at 8.47 µM]
[9]
  activity change, negative = cytotoxicity: 0.607% [at 8.47 µM]
Aromatase (Homo sapiens)
  activity, negative = inhibition: 4.53% [at 8.47 µM]
[10]
  activity change, negative = cytotoxicity: -2.83% [at 8.47 µM]
[11]
  activation: -2.57% [at 8.47 µM]
[12]
  viability change, negative = cytotoxic: 8.28% [at 8.47 µM]
[15]
  Potency: inactive
[16]
  Potency: inactive

## ClSC(Cl)(Cl)Cl
[1]
  Potency: inactive
[2]
  Potency: inactive
[3]
  Potency: inactive
[4]
  Potency: inactive
[5]
  Potency: inactive
[6]
  Potency: inactive
[7]
  Potency: inactive
[8]
  Potency: inactive
[9]
  Potency: inactive
Aromatase (Homo sapiens)
  Potency: inactive
[10]
  Potency: inactive
[11]
  Potency: inactive
[12]
  Potency: inactive
[13]
  Potency: inactive
[14]
  Potency: inactive
[15]
  Potency: inactive
[19]
  Potency: inactive
[16]
  Potency: inactive
[17]
  Potency: inactive
[18]
  Potency: inactive

## Cc1cnc2c(C(=O)O)c(Cl)ccc2c1
[1]
  Potency: inactive
[2]
  Potency: inactive
[3]
  Potency: inactive
[4]
  Potency: inactive
[5]
  Potency: inactive
[6]
  Potency: inactive
[7]
  Potency: inactive
[8]
  Potency: inactive
[9]
  Potency: inactive
Aromatase (Homo sapiens)
  Potency: inactive
[10]
  Potency: inactive
[13]
  Potency: inactive
[14]
  Potency: inactive
[15]
  Potency: inactive
[19]
  Potency: inactive
[16]
  Potency: inactive
[17]
  Potency: inactive
[18]
  Potency: inactive

## O=[N+]([O-])c1ccc(CCl)cc1
[1]
  Potency: inactive
[2]
  Potency: inactive
[3]
  Potency: inactive
[4]
  Potency: inactive
[5]
  Potency: inactive
[6]
  Potency: inactive
[7]
  Potency: inactive
[9]
  Potency: inactive
Aromatase (Homo sapiens)
  Potency: inactive
[10]
  Potency: inactive
[11]
  Potency: inactive
[12]
  Potency: inactive
[15]
  Potency: inactive
[16]
  Potency: inactive
[17]
  Potency: inactive
[18]
  Potency: inactive

## C=Cc1cccc(CCl)c1
[1]
  Potency: inactive
[2]
  Potency: inactive
[3]
  Potency: inactive
[4]
  Potency: inactive
[5]
  Potency: inactive
[6]
  Potency: inactive
[7]
  Potency: inactive
[8]
  Potency: inactive
[9]
  Potency: inactive
Aromatase (Homo sapiens)
  Potency: inactive
[10]
  Potency: inactive
[11]
  Potency: inactive
[12]
  Potency: inactive
[19]
  Potency: 55.9 µM (active)
[16]
  Potency: inactive
[17]
  Potency: inactive
[18]
  Potency: inactive
